# Test results as given in the antibiotic and cytotoxicity screens of Wong et al. (2023).
# In all, about 39,000 compounds went through this assay and about 1,500 (3.8%) were called active. The list comes from a sample in which actives are over-represented; it also holds similar structures and randomly drawn compounds.
# System: HSkMC (human skeletal muscle cells)
# Assay: cytotoxicity call (relative viability < 0.9)
# Settings: 10 µM
row,SMILES,cytotoxicity call
1,C[C@H](CO)N1C[C@H](C)[C@@H](CN(C)C(=O)Nc2cccc3ccccc23)Oc2c(NC(=O)Nc3ccc(C(F)(F)F)cc3)cccc2C1=O,inactive
2,C[C@@H]1CCCCO[C@@H](CN(C)Cc2ccc(Cl)c(Cl)c2)[C@@H](C)CN([C@H](C)CO)C(=O)c2cc(N(C)C)ccc2O1,inactive
3,CCN1C(=O)CS/C1=N\N1CCOCC1,inactive
4,Cc1noc(C)c1NC(=O)N(C)C[C@H]1Oc2ccc(NC(=O)NC(C)C)cc2C(=O)N([C@H](C)CO)C[C@@H]1C,inactive
5,Cc1ccc(S(=O)(=O)N(C)C[C@@H]2Oc3c(NC(=O)c4cnccn4)cccc3C(=O)N([C@H](C)CO)C[C@@H]2C)cc1,inactive
6,O=S(=O)(NCC[C@@H]1CC[C@H](NS(=O)(=O)c2cccc(Cl)c2)[C@@H](CO)O1)c1cccc(F)c1,inactive
7,C[C@@H]1CCCCO[C@@H](CN(C)Cc2ccc(Cl)c(Cl)c2)[C@@H](C)CN([C@@H](C)CO)C(=O)c2cc(NC(=O)NC3CCCCC3)ccc2O1,inactive
8,NC(=O)c1c(Cl)ncc2c1NCC2,inactive
9,C[C@H]1CN([C@@H](C)CO)C(=O)Cc2cc(NC(=O)Nc3ccccc3)ccc2O[C@@H]1CN(C)Cc1ccc(C(F)(F)F)cc1,active
10,O=C(CN1CCOCC1)NCC[C@@H]1CC[C@@H](NC(=O)Cc2ccccn2)[C@H](CO)O1,inactive
11,COCC(=O)N1C[C@@H](C)[C@@H](OC)CN(C)C(=O)c2cc(NC(=O)c3ccc(F)cc3)ccc2OC[C@H]1C,inactive
12,COc1cc(N2CCC(N(C)C)CC2)ccc1Nc1ncc(Cl)c(Nc2ccccc2P(C)(C)=O)n1,active
13,CN1CCCN=C1C=Cc1cccs1.O=C(O)c1cc2ccccc2c(Cc2c(O)c(C(=O)O)cc3ccccc23)c1O,inactive
14,C[C@@H]1CN([C@H](C)CO)C(=O)c2cc(NC(=O)CCCN(C)C)ccc2O[C@@H]1CN(C)C(=O)NC1CCCCC1,inactive
15,COCC(=O)N1CC[C@]2(CC1)CN(Cc1cccc(c1)OC)[C@H](CO)c1c2c2ccc(cc2n1C)OC,inactive
16,C[C@H](CO)N1C[C@H](C)[C@H](CN(C)Cc2ccc(C(F)(F)F)cc2)Oc2c(NC(=O)c3ccc(-c4nccs4)cc3)cccc2C1=O,inactive
17,COCC#Cc1ccc2c(c1)O[C@H](CN(C)S(=O)(=O)c1cccc(F)c1)[C@@H](C)CN([C@@H](C)CO)S2(=O)=O,inactive
18,Cc1noc(C)c1S(=O)(=O)N(C)C[C@H]1Oc2ccc(NC(=O)C3CCCCC3)cc2CC(=O)N([C@H](C)CO)C[C@@H]1C,inactive
19,FC(F)(F)c1cc(NC(=S)Nc2ccc(Br)cc2-c2nn[nH]n2)cc(C(F)(F)F)c1,active
20,CCS(=O)(=O)N1C[C@]2(C1)CN([C@@H](CO)c1c2c2ccc(cc2n1C)OC)C(=O)Nc1cccc(c1)F,inactive

row,SMILES,cytotoxicity call
1,C[C@H]1CN([C@@H](C)CO)C(=O)c2cc(NC(=O)Nc3ccc(C(F)(F)F)cc3)ccc2O[C@H]1CN(C)Cc1ccc(C(=O)Nc2ccccc2N)cc1,active
2,C[C@@H]1CN([C@@H](C)CO)C(=O)Cc2cc(NC(=O)Nc3ccc(C(F)(F)F)cc3)ccc2O[C@@H]1CN(C)S(C)(=O)=O,inactive
3,C[C@@H]1CN([C@@H](C)CO)C(=O)c2cc(NC(=O)Nc3ccccc3)ccc2O[C@@H](C)CCCCO[C@H]1CN(C)C(=O)Nc1cccc2ccccc12,inactive
4,C[C@H]1CN([C@@H](C)CO)C(=O)Cc2cc(NS(=O)(=O)c3cccs3)ccc2O[C@@H]1CN(C)Cc1ccc(Cl)c(Cl)c1,inactive
5,C[C@H]1CN([C@@H](C)CO)C(=O)c2cccc(NS(=O)(=O)c3cccs3)c2O[C@H]1CN(C)S(=O)(=O)c1ccc(F)cc1,inactive
6,C[C@H](CO)N1C[C@H](C)[C@@H](CN(C)C(=O)c2cc(Cl)cc(Cl)c2)OCc2ccccc2-c2c(n(C)c3ccccc23)C1=O,active
7,C[C@@H]1CN([C@@H](C)CO)C(=O)c2cc(NC(=O)Nc3cccc4ccccc34)ccc2O[C@@H](C)CCCCO[C@@H]1CN(C)C(=O)C1CCCCC1,active
8,COC(=O)C1=C(C)NC(C)=C(C(=O)OCCCN2CCC(c3ccccc3)(c3ccccc3)CC2)[C@@H]1c1cccc([N+](=O)[O-])c1,active
9,C[C@H](O)C#Cc1ccc2c(c1)O[C@H](CN(C)C(=O)Nc1ccccc1)[C@@H](C)CN([C@H](C)CO)S2(=O)=O,inactive
10,C[C@H](CO)N1C[C@H](C)[C@@H](CN(C)Cc2ccc(Oc3ccccc3)cc2)Oc2ccc(NC(=O)Nc3ccc(C(F)(F)F)cc3)cc2CC1=O,active
11,C[C@@H]1CN([C@@H](C)CO)C(=O)Cc2cc(NC(=O)NC3CCCCC3)ccc2O[C@H]1CN(C)Cc1ccc(C(=O)Nc2ccccc2N)cc1,inactive
12,C[C@@H]1CN([C@H](C)CO)C(=O)c2cccc(NC(=O)Nc3ccc(C(F)(F)F)cc3)c2O[C@H]1CN(C)C(=O)Nc1cccc2ccccc12,inactive
13,C[C@@H]1CN([C@@H](C)CO)C(=O)c2cccc(NS(=O)(=O)c3cccs3)c2O[C@H]1CN(C)C(=O)Nc1cccc2ccccc12,inactive
14,CN1CCN(C(=O)C[C@@H]2CC[C@@H]3[C@H](COc4ccc(NC(=O)C5CCCCC5)cc4C(=O)N3C)O2)CC1,inactive
15,Cc1ccc(S(=O)(=O)Nc2cccc3c2O[C@@H](CN(C)S(=O)(=O)c2cccs2)[C@H](C)CN([C@@H](C)CO)C3=O)cc1,inactive
16,COc1ccc(CN(C)C[C@H]2Oc3c(NC(=O)C4CCOCC4)cccc3C(=O)N([C@H](C)CO)C[C@@H]2C)cc1,inactive
17,CC(C)C(=O)Nc1cccc(Cl)c1,inactive
18,C[C@H](CO)N1C[C@H](C)[C@H](CN(C)C(=O)CCC(F)(F)F)OCCCC[C@H](C)Oc2ccc(NS(=O)(=O)c3ccccc3)cc2C1=O,inactive
19,C[C@H]1COC(=O)[C@H](NC(=O)OCC2c3ccccc3-c3ccccc32)CC=CC[C@@H](CC(=O)NCCO)C(=O)N1,inactive
20,C[C@H]1CCCCO[C@H](CN(C)S(=O)(=O)c2cccs2)[C@@H](C)CN([C@@H](C)CO)C(=O)c2cc(NC(=O)Nc3cccc4ccccc34)ccc2O1,inactive

row,SMILES,cytotoxicity call
1,C[C@@H]1CCCCO[C@H](CN(C)C(=O)Nc2cccc3ccccc23)[C@@H](C)CN([C@H](C)CO)C(=O)c2cc(NC(=O)C3CCCCC3)ccc2O1,inactive
2,C[C@H](CO)N1C[C@H](C)[C@@H](CN(C)Cc2ccc(Cl)c(Cl)c2)Oc2ccc(NC(=O)NC3CCCCC3)cc2C1=O,inactive
3,COc1ccc(S(=O)(=O)Nc2ccc3c(c2)C(=O)N([C@H](C)CO)C[C@H](C)[C@H](CN(C)C(=O)c2ccccc2)OCCCC[C@@H](C)O3)cc1,inactive
4,CCCC(=O)Nc1ccc2c(c1)C(=O)N(C)C[C@H](OC)[C@@H](C)CN(S(=O)(=O)c1cn(C)cn1)[C@@H](C)CO2,inactive
5,C[C@H](NC(=O)C[C@@H]1C[C@@H]2c3cc(NC(=O)Nc4ccc(C(F)(F)F)cc4)ccc3O[C@@H]2[C@@H](CO)O1)c1ccccc1,inactive
6,Cc1ccc(S(=O)(=O)Nc2ccc3c(c2)C(=O)N([C@@H](C)CO)C[C@H](C)[C@H](CN(C)C(=O)Nc2ccccc2)OCCCC[C@H](C)O3)cc1,inactive
7,C[C@@H]1CN([C@H](C)CO)S(=O)(=O)c2ccc(C#CC(C)(C)O)cc2O[C@H]1CN(C)C(=O)C1CCCCC1,inactive
8,COc1ccc([Si](C)(C)[C@H]2[C@H](CCO)O[C@@]3(C(=O)N(Cc4ccccc4)c4ccc(N5C(=O)c6cccc7cccc5c67)cc43)[C@@H]2C)cc1,inactive
9,Cc1ccc(S(=O)(=O)N2C[C@H](O)COC[C@H]3O[C@@H](CC(=O)N[C@@H]4CCN(Cc5ccccc5)C4)CC[C@@H]32)cc1,inactive
10,C[C@H]1CN([C@@H](C)CO)C(=O)c2cccc(NC(=O)CCCCCC(=O)Nc3ccccc3N)c2O[C@H]1CN(C)Cc1ccc(-c2ccccc2)cc1,inactive
11,Cc1noc(C)c1NC(=O)Nc1ccc2c(c1)C(=O)N([C@@H](C)CO)C[C@H](C)[C@@H](CN(C)C(=O)Nc1cccc3ccccc13)OCCCC[C@H](C)O2,inactive
12,C[C@@H]1CN([C@@H](C)CO)C(=O)c2cc(C#CC3(O)CCCC3)cnc2O[C@@H]1CN(C)C(=O)Cc1ccccc1,inactive
13,C[C@@H]1CN([C@@H](C)CO)C(=O)Cc2cc(NC(=O)CCCCCC(=O)Nc3ccccc3N)ccc2O[C@@H]1CN(C)Cc1ccc(Oc2ccccc2)cc1,inactive
14,COCC(=O)N(C)C[C@H]1Oc2cc(C#CC(C)(C)O)ccc2S(=O)(=O)N([C@@H](C)CO)C[C@H]1C,inactive
15,C[C@H]1CN([C@@H](C)CO)C(=O)c2cc(NC(=O)Nc3ccc(C(F)(F)F)cc3)ccc2O[C@@H]1CN(C)Cc1ccc(Cl)c(Cl)c1,inactive
16,C[C@@H]1CN([C@H](C)CO)C(=O)c2cccc(NC(=O)Nc3ccc(F)cc3)c2O[C@@H]1CN(C)C(=O)Nc1ccc(C(F)(F)F)cc1,inactive
17,C[C@@H]1CN([C@@H](C)CO)C(=O)Cc2cc(NC(=O)Nc3ccc(C(F)(F)F)cc3)ccc2O[C@@H]1CN(C)Cc1ccc(-c2ccccc2)cc1,active
18,C[C@H](CO)N1C[C@H](C)[C@@H](CN(C)C(=O)Nc2ccc(F)cc2)Oc2ccc(NC(=O)C3CC3)cc2CC1=O,inactive
19,C[C@@H]1CN([C@H](C)CO)C(=O)Cc2cc(NC(=O)C3CCCCC3)ccc2O[C@H]1CN(C)Cc1ccc(Oc2ccccc2)cc1,inactive
20,C[C@@H]1CN([C@@H](C)CO)C(=O)c2cccc(NC(=O)Nc3cccc4ccccc34)c2O[C@H]1CN(C)S(=O)(=O)c1ccccc1,inactive
